Experimental data as given in paper PMC11574364.

Each sequence was assayed against hnRNP-P2 (Homo sapiens, UniProt P35637) (assay: protein domain microarray probed with biotinylated miRNA; Domain array: 20 mM Tris-HCl pH 7.4, 200 mM KCl, 0.2 mM EDTA, 0.05% NP40, 2 ug/ul heparin, overnight 4 C. ORF array: PBS pH 7.0 with RNase inhibitor, 100 ng RNA; high values mean tight binding). Details: ssRNA.
hnRNP-P2, sequence (P35637 265-390): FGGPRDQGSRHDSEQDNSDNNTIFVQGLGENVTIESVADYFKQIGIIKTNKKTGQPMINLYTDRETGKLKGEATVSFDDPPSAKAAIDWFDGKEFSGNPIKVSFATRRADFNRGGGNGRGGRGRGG

In order of falling binding signal:
1. UGAGGUAGUAGGUUGUGUGGUU  576 ± 71.1 fluorescence intensity
2. UGAGGUAGUAGGUUGUAUGGUU  441 ± 19.8 fluorescence intensity
3. AGAGGUAGUAGGUUGCAUAGUU  131 ± 2.9 fluorescence intensity
4. UGAGGUAGUAGGUUGUAUAGUU  58.1 ± 13.9 fluorescence intensity
5. CAGUGCAAUGAUGAAAGGGCAU  40.3 ± 3.56 fluorescence intensity

These sequences were tested against T1, hnRNP-H2 (Homo sapiens, UniProt P55795) in the same assay as above. Details: ssRNA.
T1 sequence: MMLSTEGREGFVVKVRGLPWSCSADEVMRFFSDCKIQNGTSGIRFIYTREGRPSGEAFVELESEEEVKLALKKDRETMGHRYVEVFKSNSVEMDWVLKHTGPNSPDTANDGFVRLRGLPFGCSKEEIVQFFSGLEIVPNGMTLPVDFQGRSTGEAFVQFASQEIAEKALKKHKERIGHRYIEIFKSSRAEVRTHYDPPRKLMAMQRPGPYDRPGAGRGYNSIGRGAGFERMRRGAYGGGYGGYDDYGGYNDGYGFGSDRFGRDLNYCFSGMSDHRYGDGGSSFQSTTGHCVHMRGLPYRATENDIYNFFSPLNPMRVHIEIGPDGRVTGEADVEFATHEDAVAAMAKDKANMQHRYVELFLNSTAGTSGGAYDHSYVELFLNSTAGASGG

In order of rising binding signal:
1. UAGCUUAUCAGACUGAUGUUGA  20 ± 0.509 fluorescence intensity
2. UGAGGUAGUAGGUUGUAUAGUU  258 ± 16.1 fluorescence intensity
3. UGAGGUAGUAGGUUGUAUGGUU  663 ± 15.2 fluorescence intensity
4. UGAGGUAGUAGGUUGUGUGGUU  727 ± 35.9 fluorescence intensity
5. AGAGGUAGUAGGUUGCAUAGUU  907 ± 16.1 fluorescence intensity
6. CAGUGCAAUGAUGAAAGGGCAU  944.5 ± 8.38 fluorescence intensity

What follows are sequences tested against T2, MTHFSD (Homo sapiens, UniProt Q2M296) in the same assay as above. Details: ssRNA.
T2 sequence: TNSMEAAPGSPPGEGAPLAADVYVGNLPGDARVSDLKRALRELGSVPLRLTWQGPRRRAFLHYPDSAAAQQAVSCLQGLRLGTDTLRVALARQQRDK

In order of rising binding signal:
1. UAGCUUAUCAGACUGAUGUUGA  42.6 ± 13.9 fluorescence intensity
2. UGAGGUAGUAGGUUGUAUAGUU  133 ± 32.4 fluorescence intensity
3. CAGUGCAAUGAUGAAAGGGCAU  349.3 ± 0.905 fluorescence intensity
4. UGAGGUAGUAGGUUGUGUGGUU  439 ± 58.4 fluorescence intensity
5. UGAGGUAGUAGGUUGUAUGGUU  488 ± 22.1 fluorescence intensity
6. AGAGGUAGUAGGUUGCAUAGUU  716 ± 48.4 fluorescence intensity
